Results filed as inconclusive are left out. Calls of active or inactive are those of the source. Calls follow the shape of the dose curve; as a rule, active = well fitted curve in the direction sought with a large enough effect; inconclusive = small, poorly fitted or top-dose-only effect, or another doubt; inactive = no such curve, though single readings can be large; an effect the other way counts as inactive or inconclusive.
How the values were obtained:
[1] = Quantitative High-Throughput drug screen in 47 multiple myeloma cell lines against the NCATS MIPE library collection: H1112_PLB cell viability assay (AID 1918967; also: nearly all actives have a fitted effect of over 30% in size; also: potency is read from the fitted curve at half-maximal effect)
How it was run: (§1)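 CellTiter-Glo luminescence (ATP) after 48 h compound exposure, 37C/5% CO2; 500 cells/well; MIPE 4.0 approved/investigational drugs pinned in; DMSO = 100%, media only = 0% viability.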

[2] = Quantitative High-Throughput drug screen in 47 multiple myeloma cell lines against the NCATS MIPE library collection: Karpas25_ECACC cell viability assay (AID 1918968; also: nearly all actives have a fitted effect of over 35% in size; also: potency is read from the fitted curve at half-maximal effect)
How it was run: as §1

[3] = Quantitative High-Throughput drug screen in 47 multiple myeloma cell lines against the NCATS MIPE library collection: KMS20_JCRB cell viability assay (AID 1918973); also: nearly all actives have a fitted effect of over 45% in size; also: potency is read from the fitted curve at half-maximal effect
How it was run: as §1

[4] = Quantitative High-Throughput drug screen in 47 multiple myeloma cell lines against the NCATS MIPE library collection: NCIH929_DSMZ cell viability assay (AID 1918978); also: nearly all actives have a fitted effect of over 35% in size; also: potency is read from the fitted curve at half-maximal effect
How it was run: (§2)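 ATP-based luminescence (CellTiter-Glo, 5 min RT incubation) quantified surviving cells following two days' treatment with MIPE 4.0 agents at 37 °C, 5% CO2.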

[5] = Quantitative High-Throughput drug screen in 47 multiple myeloma cell lines against the NCATS MIPE library collection: MM1S_ATCC cell viability assay (AID 1918980); also: nearly all actives have a fitted effect of over 45% in size; also: potency is read from the fitted curve at half-maximal effect
How it was run: as §2

[6] = Quantitative High-Throughput drug screen in 47 multiple myeloma cell lines against the NCATS MIPE library collection: LP1_DSMZ cell viability assay (AID 1918982); also: nearly all actives have a fitted effect of over 35% in size; also: potency is read from the fitted curve at half-maximal effect
How it was run: as §2

[7] = Quantitative High-Throughput drug screen in 47 multiple myeloma cell lines against the NCATS MIPE library collection: OCIMY5_PLB cell viability assay (AID 1918988); also: nearly all actives have a fitted effect of over 65% in size; also: potency is read from the fitted curve at half-maximal effect
How it was run: as §2

[8] = Quantitative High-Throughput drug screen in 47 multiple myeloma cell lines against the NCATS MIPE library collection: KMS27_JCRB cell viability assay (AID 1918970); also: nearly all actives have a fitted effect of over 30% in size; also: potency is read from the fitted curve at half-maximal effect
How it was run: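 Myeloma cells (500 per well) were exposed to MIPE 4.0 compounds for 48 h at 37 °C, 5% CO2; viability was read as ATP luminescence with CellTiter-Glo, normalized to DMSO-only (100%) and media-only (0%) wells.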

[9] = Quantitative High-Throughput drug screen in 47 multiple myeloma cell lines against the NCATS MIPE library collection: KMS12BM_JCRB cell viability assay (AID 1918971); also: nearly all actives have a fitted effect of over 35% in size; also: potency is read from the fitted curve at half-maximal effect
How it was run: (§3)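 We plated 500 myeloma cells per well, pinned in MIPE 4.0 compounds, and incubated for 48 hours at 37C. ATP was then quantified with CellTiter-Glo, with DMSO and media-only wells defining 100% and 0%.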

[10] = Quantitative High-Throughput drug screen in 47 multiple myeloma cell lines against the NCATS MIPE library collection: KMS12PE_JCRB cell viability assay (AID 1918972); also: nearly all actives have a fitted effect of over 30% in size; also: potency is read from the fitted curve at half-maximal effect
How it was run: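 Inhibition of cell viability is measured here. Each line was plated at 500 cells per well, treated with MIPE 4.0 drugs, kept 48 hours at 37C, then assayed for ATP content by CellTiter-Glo luminescence.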

[11] = Quantitative High-Throughput drug screen in 47 multiple myeloma cell lines against the NCATS MIPE library collection: MOLP8_DSMZ cell viability assay (AID 1918977); also: nearly all actives have a fitted effect of over 45% in size
How it was run: as §2

[12] = Quantitative High-Throughput drug screen in 47 multiple myeloma cell lines against the NCATS MIPE library collection: OCIMY1_PLB cell viability assay (AID 1918979); also: nearly all actives have a fitted effect of over 35% in size
How it was run: as §2

[13] = Quantitative High-Throughput drug screen in 47 multiple myeloma cell lines against the NCATS MIPE library collection: MM1R_ATCC cell viability assay (AID 1918981); also: nearly all actives have a fitted effect of over 35% in size; also: potency is read from the fitted curve at half-maximal effect
How it was run: as §2

[14] = Quantitative High-Throughput drug screen in 47 multiple myeloma cell lines against the NCATS MIPE library collection: KMS34_JCRB cell viability assay (AID 1918985); also: nearly all actives have a fitted effect of over 40% in size; also: potency is read from the fitted curve at half-maximal effect
How it was run: as §2

[15] = Quantitative High-Throughput drug screen in 47 multiple myeloma cell lines against the NCATS MIPE library collection: MMM1_PLB cell viability assay (AID 1918976)
How it was run: as §2

[16] = Quantitative High-Throughput drug screen in 47 multiple myeloma cell lines against the NCATS MIPE library collection: KMS28PE_JCRB cell viability assay (AID 1918983); also: nearly all actives have a fitted effect of over 35% in size; also: potency is read from the fitted curve at half-maximal effect
How it was run: as §2

[17] = Quantitative High-Throughput drug screen in 47 multiple myeloma cell lines against the NCATS MIPE library collection: L363_DSMZ cell viability assay (AID 1918984); also: nearly all actives have a fitted effect of over 40% in size; also: potency is read from the fitted curve at half-maximal effect
How it was run: as §2

[18] = Quantitative High-Throughput drug screen in 47 multiple myeloma cell lines against the NCATS MIPE library collection: KMS26_JCRB cell viability assay (AID 1918975); also: nearly all actives have a fitted effect of over 45% in size; also: potency is read from the fitted curve at half-maximal effect
How it was run: as §3

[19] = Quantitative High-Throughput drug screen in 47 multiple myeloma cell lines against the NCATS MIPE library collection: KMS21BM_JCRB cell viability assay (AID 1918974); conditions: ATP luminescence, 48 h; viability: at 45.8 µM (top of the series) unless noted; also: potency is read from the fitted curve at half-maximal effect
How it was run: as §1

[20] = Quantitative High-Throughput drug screen in 47 multiple myeloma cell lines against the NCATS MIPE library collection: OCIMY7_PLB cell viability assay (AID 1918987); also: potency is read from the fitted curve at half-maximal effect; nearly all actives have a fitted effect of over 65% in size
How it was run: as §2

CCN(CC)CCOc1ccc(Cc2ccccc2)cc1
active: Potency [2] 14.8 µM | Potency [5] 23.5 µM | Potency [6] 14.8 µM | Potency [7] 11.8 µM
inactive: Potency [1] | Potency [3] | Potency [4]

Cc1c(OCC(F)(F)F)ccnc1CS(=O)c1nc2ccccc2[nH]1 (stereo not drawn)
inactive: Potency [8] | Potency [9] | Potency [11] | Potency [12] | Potency [6] | Potency [14]
active: Potency [1] 20.9 µM | Potency [10] 18.7 µM | Potency [13] 0.833 µM

CN(C)[C@@H](CCOc1cccc2ccccc12)c1ccccc1
inactive: Potency [8] | Potency [12]
active: Potency [1] 18.7 µM | Potency [3] 14.8 µM | Potency [15] 20.9 µM | Potency [4] 20.9 µM | Potency [5] 23.5 µM | Potency [14] 20.9 µM | Potency [7] 20.9 µM

Cc1ccc(NC(=O)c2ccc(CN3CCN(C)CC3)cc2)cc1Nc1nccc(-c2cccnc2)n1
active: Potency [2] 23.5 µM
inactive: Potency [1] | Potency [12] | Potency [13] | Potency [16]

CC1(C)NC(=O)N(c2ccc([N+](=O)[O-])c(C(F)(F)F)c2)C1=O
active: Potency [1] 11.8 µM | Potency [6] 18.7 µM | Potency [16] 16.6 µM | Potency [7] 8.33 µM
inactive: Potency [8] | Potency [11] | Potency [4] | Potency [12]

Oc1ccc(OCc2ccccc2)cc1
inactive: Potency [1] | Potency [2] | Potency [10] | Potency [4] | Potency [5] | Potency [13] | Potency [6] | Potency [16] | Potency [17]
active: Potency [14] 18.7 µM

COc1c(O)cc2c(c1O)[C@@H]1O[C@H](CO)[C@@H](O)[C@H](O)[C@H]1OC2=O
inactive: Potency [1] | Potency [3] | Potency [18] | Potency [4] | Potency [5] | Potency [13] | Potency [6] | Potency [16] | Potency [17] | Potency [7]
active: Potency [9] 4.18 µM

CCN(CC)C(=S)SSC(=S)N(CC)CC
inactive: Potency [17]
active: Potency [1] 0.001 µM | Potency [9] 0.0093 µM | Potency [3] 0.001 µM | Potency [18] 0.0105 µM | Potency [15] 0.0187 µM | Potency [5] 0.0093 µM | Potency [13] 0.0093 µM | Potency [6] 0.0209 µM | Potency [16] 0.0118 µM | Potency [14] 0.0235 µM | Potency [7] 0.0059 µM

Cc1cc2cc3c(C)cc(=O)oc3c(C)c2o1
inactive: Potency [11] | Potency [6] | Potency [14]
active: Potency [2] 20.9 µM | Potency [8] 26.4 µM | Potency [9] 16.6 µM | Potency [4] 8.33 µM | Potency [5] 5.9 µM | Potency [13] 20.9 µM | Potency [17] 23.5 µM | Potency [7] 8.33 µM

COCCCOc1ccnc(CS(=O)c2nc3ccccc3[nH]2)c1C (stereo not drawn)
inactive: Potency [1] | Potency [9] | Potency [18] | Potency [4] | Potency [13] | Potency [16] | Potency [17] | Potency [14]

N=C(N=C(N)N)N1CCOCC1
active: Potency [5] 10.5 µM
inactive: Potency [1] | Potency [10] | Potency [3] | Potency [4] | Potency [12] | Potency [6] | Potency [16] | Potency [14]

CN1CCC(=C2c3ccccc3CCc3sccc32)CC1
active: Potency [10] 23.5 µM
inactive: Potency [1] | Potency [11] | Potency [4] | Potency [13] | Potency [6] | Potency [16] | Potency [14] | Potency [7]

COc1ccc2cc([C@H](C)C(=O)O)ccc2c1
inactive: Potency [1] | Potency [10] | Potency [18] | Potency [11] | Potency [4] | Potency [5] | Potency [13] | Potency [6] | Potency [14]
active: Potency [15] 16.6 µM | Potency [7] 20.9 µM

CCCCCCCCCCCCCCCCCCCCCCO
inactive: Potency [1] | Potency [10] | Potency [12] | Potency [13] | Potency [16] | Potency [17] | Potency [14] | Potency [7]

Cc1nc(-c2ccc(OCC(C)C)c(C#N)c2)sc1C(=O)O
inactive: Potency [1] | Potency [3] | Potency [4] | Potency [5] | Potency [16] | Potency [14]

O=c1cc(N2CCOCC2)oc2c(-c3ccccc3)cccc12
inactive: Potency [8] | Potency [19] | Potency [17]
active: Potency [2] 7.43 µM | Potency [9] 14.8 µM | Potency [18] 7.43 µM | Potency [5] 14.8 µM | Potency [13] 7.43 µM | Potency [6] 11.8 µM | Potency [14] 11.8 µM | Potency [7] 13.2 µM

CCCCC(CC)COC(=O)C(C#N)=C(c1ccccc1)c1ccccc1 (stereo not drawn)
inactive: Potency [1] | Potency [10] | Potency [3] | Potency [18] | Potency [11] | Potency [4] | Potency [12] | Potency [13] | Potency [16] | Potency [14]

O=C1c2c(O)cc(O)cc2OC(c2ccc(O)c(O)c2)C1O (stereo not drawn)
active: Potency [20] 14.8 µM
inactive: Potency [1] | Potency [18] | Potency [11] | Potency [4] | Potency [12] | Potency [6] | Potency [7]

O=C(O)c1cccc(-c2noc(-c3ccccc3F)n2)c1
inactive: Potency [1] | Potency [3] | Potency [4] | Potency [12] | Potency [6] | Potency [14]
active: Potency [9] 16.6 µM | viability [19] 121% | Potency [5] 20.9 µM | Potency [7] 9.35 µM

COc1cc(OC)c(C(=O)CCCN2CCCC2)c(OC)c1
active: Potency [19] 18.7 µM | Potency [5] 16.6 µM
inactive: Potency [1] | Potency [10] | Potency [11] | Potency [4] | Potency [12] | Potency [13] | Potency [6] | Potency [14] | Potency [7]

CCOc1cc(CC(=O)N[C@@H](CC(C)C)c2ccccc2N2CCCCC2)ccc1C(=O)O
inactive: Potency [1] | Potency [4] | Potency [6] | Potency [14]
active: Potency [3] 0.59 µM

CCC[C@@H]1C[C@@H](C(=O)N[C@@H]([C@H]2O[C@H](SC)[C@H](O)[C@@H](O)[C@H]2O)[C@@H](C)O)N(C)C1
inactive: Potency [1] | Potency [18] | Potency [4] | Potency [5] | Potency [13] | Potency [6] | Potency [16]
active: Potency [9] 2.64 µM

Cc1cccc(C)c1OCC(=O)N[C@@H](Cc1ccccc1)[C@@H](O)C[C@H](Cc1ccccc1)NC(=O)[C@H](C(C)C)N1CCCNC1=O
active: Potency [1] 16.6 µM | Potency [10] 6.62 µM | Potency [18] 18.7 µM | Potency [15] 16.6 µM | Potency [5] 20.9 µM | Potency [16] 20.9 µM
inactive: Potency [7]
